Rab9 promoter act: Rab9 promoter activation; Potency, µM (doses to about 9.22 µM), inactives show top-dose activation, negative = inhibition, hits mostly activators; 320,000 tested, 2.8% active; AID 485297; Huh7 Rab9 promoter-luciferase reporter, luminescence, 24 h; further: % of control where 0% means no effect; nearly all actives have a fitted effect of over 60% in size
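Huh7 cells stably carrying Rab9 promoter–luciferase reporter, plated 1500 cells/well, compound added after 2 h and incubated 24 h at 37 °C; luciferase luminescence then read after 10 min with detection reagent.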
FLuc counter: inhibits or activates purified firefly luciferase, miR-21 counter-screen. AID 588342. purified FLuc, Km substrates, luminescence inhibition. Potency, µM (highest dose often 57.5 µM), for the others: at the highest dose activity change, negative = inhibition, hits mostly inhibitors. 360,000 tested, 6.9% active;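 further: plate controls were vehicle for no effect and reference inhibitor for full effect; nearly all actives have a fitted effect of over 55% in size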
Target sequence (P08659 whole entry, looked up): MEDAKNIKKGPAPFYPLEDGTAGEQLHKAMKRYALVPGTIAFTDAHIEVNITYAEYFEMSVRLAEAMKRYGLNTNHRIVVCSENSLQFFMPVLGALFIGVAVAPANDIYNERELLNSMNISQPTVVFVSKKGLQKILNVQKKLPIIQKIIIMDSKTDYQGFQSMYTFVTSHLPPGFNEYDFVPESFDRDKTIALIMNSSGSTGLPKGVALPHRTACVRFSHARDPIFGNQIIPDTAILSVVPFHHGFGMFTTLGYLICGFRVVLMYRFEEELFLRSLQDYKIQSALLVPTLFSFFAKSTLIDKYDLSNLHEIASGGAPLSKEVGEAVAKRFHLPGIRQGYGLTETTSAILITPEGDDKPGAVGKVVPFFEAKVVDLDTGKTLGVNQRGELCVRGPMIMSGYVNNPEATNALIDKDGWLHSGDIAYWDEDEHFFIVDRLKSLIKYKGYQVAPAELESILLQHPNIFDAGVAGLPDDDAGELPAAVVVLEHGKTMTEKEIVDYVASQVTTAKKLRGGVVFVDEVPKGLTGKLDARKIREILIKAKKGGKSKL
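Purified P. pyralis luciferase, 10 nM final, with Km-level 10 uM D-luciferin and 10 uM ATP in 50 mM Tris acetate pH 7.5, 10 mM Mg acetate, 0.01% Tween-20, 0.05% BSA; 6-point qHTS titration about 60 µM downward; luminescence read.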
SMN2 splice up: increases expression of the SMN2 splice variant; HEK293 SMN2-luciferase splicing reporter, luminescence, 30-36 h; Potency, µM (series often up to 46.1 µM), inactives show top-dose activity change, positive = activation, hits mostly activators; 210,000 tested, 2.8% active; AID 1458; further: % of control where 0% means no effect; nearly all actives have a fitted effect of over 55% in size
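HEK293 cells carry an SMN2 […]–luciferase reporter in which exon 7 inclusion puts luciferase in frame. Cells were plated 10-12 h before compound addition, then incubated 30-36 h at 37C. ONE-Glo luminescence was read; sodium butyrate at 4.5 mM final served as control.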
NPC1 prom act: activators of NPC1 promoter; Huh7 NPC1 promoter luciferase reporter, 24 h; Potency, µM (titrated, usually from 9.22 µM), inactives show at the top dose activation, hits mostly activators; 320,000 tested, 2.4% active; AID 485313; further: % of control where 0% means no effect; nearly all actives have a fitted effect of over 60% in size
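Compounds in DMSO were transferred onto Huh7 NPC1-luciferase reporter cells pre-incubated 2 h; after 24 h at 37 °C, Amplite reagent was dispensed and luminescence recorded 10 min later.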
ELG1 genotox: induces genotoxicity in HEK293T cells with luciferase-tagged ELG1; Potency, µM (top dose mostly 46 µM), for the others: top-dose activity change, positive = activation, hits mostly activators; 330,000 tested, 1.3% active; HEK293T ELG1-luciferase reporter, luminescence, 16 h; further: % of control where 0% means no effect; nearly all actives have a fitted effect of over 60% in size
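Genotoxicity was scored as increased ELG1-luciferase reporter signal, measured by ONE-Glo luminescence (30 min, room temperature). Compound or vehicle exposure of the HEK293T reporter cells lasted 16 hr at 37°C.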
Starred values were filed as active, the others as inactive; ? = inconclusive; . = no result given; [ ] = remark or other dose. Hits are enriched below; roughly 7.4% of the tested compounds scored in any of these assays. The call rests on the fitted dose curve; in most records, active means well fitted curve in the direction sought with a large enough effect; inconclusive means small, poorly fitted or top-dose-only effect, or another doubt; inactive means no such curve, though single readings can be large; an effect the other way counts as inactive or inconclusive. Potency means the concentration at half of the fitted maximal effect.

SMILES	Rab9 promoter act	FLuc counter	SMN2 splice up	NPC1 prom act	ELG1 genotox
O=C(/C=C/c1ccccc1)c1ccccn1	?	1.3µM*	-11%	?	19%
C/C(=N\NC(=O)c1sccc1C)c1ccncc1	3.2µM*	17µM*	.	?	10µM*
Cc1cccc(CNC(=O)CCn2c(=O)c3cccn3c3ccc(F)cc32)c1	.	-1%	.	.	.
CCN(CC)C(=O)COc1ccc(-c2ccccc2)cc1	?	13µM*	8%	?	?
Cc1cccc(C2NC(=O)c3c(sc4c3CCN(C)C4)N2)c1O (stereo not given)	.	24µM*	16µM*	.	.
COCCNC(=O)[C@H](C)/C=C(\c1cccnc1)C(NC(=O)OCc1ccccc1)c1ccc(C(=O)OC)cc1 (stereo not given in full)	.	.	-4%	.	.
COc1ccc(-n2c(=O)c3c(c4cc(OC)ccc4n3C)n(Cc3ccc(F)cc3Cl)c2=O)cc1	.	-3%	.	.	.
CCOC(=O)C1CCN(C(=O)c2nn(-c3ccc(C)cc3)c(=O)c3c2c2ccccc2n3C)CC1	.	2%	-4%	.	.
O=C(Nc1ccccc1)N1CC[C@@]2(CCCN(C(=O)c3cnccn3)C2)C1	.	.	0%	.	.
C=CCN=c1scc(-c2ccc(F)cc2)n1/N=C/c1ccccn1	?	13µM*	400%	24%	22%
CC(=O)/C=C\C1[C@]2(C)CCCC(C)(C)C2CC[C@@]1(C)O (stereo not given in full)	.	.	-7%	.	.
C=CCn1c(C)cc(C(=O)CSc2nnc(NC(C)C)s2)c1C	15%	?	10%	27%	1%
Cc1ccc(-n2nc(C)c3c(C)cc(=O)n(CC(=O)Nc4cccc(C)c4C)c32)cc1	.	-3%	.	.	.
O=C(CNCc1ccccc1Cl)Nc1ccc2c(c1)OCCO2	2.8µM*	21µM*	.	3.2µM*	?
O=C(Cc1ccccc1)Nc1nnc(-c2cccs2)s1	?	-1%	?	?	?
O=C(/C=C/c1ccccc1Cl)Nc1ccc(Cl)cn1	1.1µM*	-6%	.	?	?
COc1cc(/C=C(\C#N)c2nc3c(s2)CCCC3)ccc1O	?	6µM*	22µM*	?	11µM*
Cc1nc2ccc(NC(=O)c3ccc(Br)o3)cc2s1	2.5µM*	15µM*	11µM*	2.8µM*	-3%
Cc1ccccc1/C=N/NC(=O)c1sccc1C	2.2µM*	1.5µM*	10µM*	?	18µM*
COC(=O)N1C(C)=Cc2ccccc2C1C/C(C)=C/C(C)=O (stereo not given)	.	.	-12%	.	.
Cn1cccc1C(=O)OCC(=O)Nc1ccc2c(c1)OCCO2	.	.	.	.	1µM*
C/C(=N\NC(=O)c1ccccc1[N+](=O)[O-])c1c(O)cc(C)oc1=O	-9%	-1%	-24%	1%	0%
O=[N+]([O-])c1ccc(O)c(-c2nn[nH]n2)c1	27%	27µM*	-3%	13%	?
COc1ccc(C(c2c(O)ccc3ccccc23)N2CCOCC2)c(OC)c1 (stereo not given)	4%	12µM*	?	-3%	?
NC(=O)c1ccccc1NCC(=O)c1ccc(Cl)cc1	-9%	?	.	0%	0%
SMILES	Rab9 promoter act	FLuc counter	SMN2 splice up	NPC1 prom act	ELG1 genotox
COc1ccccc1/C=C1\S/C(=N/NC(=O)c2cccc(Br)c2)NC1=O	-3%	9.5µM*	-18%	-1%	-13%
COc1cccc(NC(=O)COC(=O)c2ccco2)c1	2%	?	-7%	1%	0%
COc1ccccc1N1CCN(C(=O)c2cc3c(s2)-c2ccccc2OC3)CC1	-2%	3%	-5%	0%	-1%
COc1ccccc1CCC(=O)Oc1ccc(C#N)cc1OC	-3%	21µM*	.	-3%	12%
CCSc1nnc(NC(=O)CSc2nc(C)cc(C)n2)s1	-4%	14%	0%	2%	1%
NC(=O)C[C@@H](N)C(=O)O	.	.	-3%	.	.
COc1ccc(Nc2c(-c3ccc(C)o3)nc3cc(C)ccn23)cc1	.	17µM*	-4%	.	.
Cc1nc(-c2ccc(C)c(N3CCN(C(=O)Nc4ccccc4C(F)(F)F)CC3)c2)no1	.	3%	.	.	.
C/C(=N\NC(=O)c1cc(C(C)C)[nH]n1)c1ccncc1	?	?	.	?	9%
c1cncc(-c2nc(NCCN3CCOCC3)c3ccccc3n2)c1	.	.	-3%	.	.
CCc1ccc(-n2c(CCC(=O)O)ccc2-c2cccs2)cc1	.	13µM*	2%	.	.
Cc1ccc(C(=O)NCC(=O)NC2CCCC2)cc1	0%	3%	23%	0%	1%
COc1ccc(N2CC(O)=C(c3nc(-c4ccc(Br)cc4)cs3)C2=N)cc1	0%	-2%	-7%	0%	10%
O=C(Nc1ccc(F)c(Cl)c1)c1ccc2c(Cl)c3c(nc2c1)CCCC3	.	-3%	7%	.	.
Cc1ccc(Nc2cc(C(=O)NCCCN3CCOCC3)c3ccccc3n2)cc1C	-4%	12µM*	.	16%	0%
CCCn1c(C)nc2c(NCCN3CCOCC3)nc(C)nc21	.	.	-3%	.	.
COc1cc(/C=N/NC(=O)Cc2csc(N3CCOCC3)n2)cc(OC)c1O	0%	15µM*	6%	0%	0%
Cc1cc(=Nc2ccc3c(c2)c(N)cc(C)[n+]3C)nc(N)n1C	.	.	-6%[9.22 µM]	.	.
CCOc1ccccc1NC(=O)c1ccc2c(Cl)c3c(nc2c1)CCCC3	.	2.7µM*	-2%	.	.
CCC(=O)Nc1ccc2oc(-c3cccnc3)nc2c1	3.5µM*	17µM*	.	?	?
COc1ccc([N+](=O)[O-])cc1NS(=O)(=O)Cc1ccccc1	-4%	1%	.	-4%	-3%
Cc1ccc(-c2noc(-c3ccccc3Br)n2)cc1	2.8µM*	0.67µM*	13µM*	0.79µM*	?
CCOc1ccc(NC(=O)c2ccc(NC(=O)c3ccc(CN4CCOCC4)cc3)cc2)cc1	-14%	-6%	.	-2%	?
Cc1cc(/C(N)=N/OC(=O)Nc2ccc(Cl)cc2)no1	?	19µM*	.	10%	?
O=C(NN1C(=O)/C(=C/c2ccc(O)c(O)c2)SC1=S)c1ccccc1	0%	?	.	-17%	-6%
O=C(CCn1c(=O)c2cccn2c2ccc(F)cc21)NCc1ccccc1F	.	3%	.	.	.
COc1ccc(C(=O)CSc2ccc(-c3ccco3)nn2)cc1	-3%	?	11%	0%	1%
CCCOc1ccc(CSc2ncn[nH]2)cc1	26%	11µM*	?	17%	?
COc1ccc(/C(C)=N/NC(=O)c2cc(-c3cccnc3)nc3ccccc23)cc1	-2%	0%	15%	-2%	19%
Nc1ccc(OCc2ccccc2)cc1	?	?	13µM*	28%	19%
